Several values for one entry are separate records, joined by “and”; a condition that tells them apart may be missing. Equal values may be shown once. In all, about 5,500 compounds went through this assay and about 2,000 (36%) were called active. Roughly 18% stayed inconclusive and do not appear here. No stated cut-off is given here; in the data, active means normalized growth mostly below about 0.91 (no sharp cut-off); inconclusive means no clear call, values can overlap the other calls; inactive means mostly above about 0.92. This is one part of the list. A structure can be active in one record and inactive in another.
Test: chemical genetic growth profiling, strain panel (AID 1159580);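 further: tested at 20 µM; growth read once vehicle control cultures reached saturation at 30 °C; 1 = growth at the plate median or of vehicle wells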
Conditions: S. cerevisiae deletion strains, growth OD

Measured: normalized growth

CCN(CC)CCCC(C)Nc1c2ccc(Cl)cc2nc2ccc(OC)cc12 (stereo unspecified)
active: locus YAL021C, strain ccr4, stronger effect = lower value 0.906 | locus YBR009C, strain hhf1, stronger effect = lower value 0.894 | locus YBR229C, strain ROT2, stronger effect = lower value 0.87 | locus YCL016C, strain dcc1, stronger effect = lower value 0.844 | locus YCL029C, strain bik1, stronger effect = lower value 0.479 | locus YCL061C, strain MRC1 (second series), stronger effect = lower value 0.917 | locus YDL035C, strain GPR1, stronger effect = lower value 0.627 | locus YDL074C, strain BRE1, stronger effect = lower value 0.511 | locus YDL101C, strain DUN1, stronger effect = lower value 0.728 | locus YDL134C, strain PPH21, stronger effect = lower value 0.771 | locus YDL192W, strain arf1, stronger effect = lower value 0.669 | locus YDR101C, strain arx1, stronger effect = lower value 0.413 | locus YDR162C, strain NBP2, stronger effect = lower value 0.802 | locus YDR318W, strain mcm21, stronger effect = lower value 0.618 | locus YDR363W, strain ESC2, stronger effect = lower value 0.715 | locus YDR388W, stronger effect = lower value 0.695 | locus YDR392W, strain spt3, stronger effect = lower value 0.717 | locus YDR502C, strain sam2, stronger effect = lower value 0.708 | locus YEL061C, strain CIN8, stronger effect = lower value 0.907 | locus YER167W, strain BCK2, stronger effect = lower value 0.641 | locus YGL078C, strain dbp3, stronger effect = lower value 0.817 | locus YGL086W, strain mad1, stronger effect = lower value 0.74 | locus YGL248W, strain PDE1, stronger effect = lower value 0.735 | locus YGR078C, strain PAC10, stronger effect = lower value 0.818 | locus YGR135W, strain pre9, stronger effect = lower value 0.739 | locus YGR229C, strain SMI1, stronger effect = lower value 0.754 | locus YGR252W, strain gcn5, stronger effect = lower value 0.643 | locus YHR013C, strain ard1, stronger effect = lower value 0.844 | locus YHR030C, strain SLT2, stronger effect = lower value 0.911 and 0.737 | locus YHR079C, strain IRE1 (second series), stronger effect = lower value 0.49 | locus YHR079C, strain IRE1, stronger effect = lower value 0.761 | locus YHR094C, strain hxt1, stronger effect = lower value 0.796 | locus YHR129C, strain ARP1, stronger effect = lower value 0.809 | locus YHR200W, strain rpn10, stronger effect = lower value 0.786 | locus YIL066C, strain RNR3, stronger effect = lower value 0.798 | locus YIL125W, strain kgd1, stronger effect = lower value 0.899 | locus YIR030C, strain dcg1, stronger effect = lower value 0.768 | locus YJL095W, strain BCK1, stronger effect = lower value 0.622 and 0.668 | locus YJL164C, strain tpk1, stronger effect = lower value 0.911 | locus YJL187C, strain SWE1 (second series), stronger effect = lower value 0.453 | locus YJR043C, strain POL32, stronger effect = lower value 0.79 | locus YJR066W, strain TOR1, stronger effect = lower value 0.558
0.945 (inactive) and 0.826 (active): locus YDR150W, strain NUM1, stronger effect = lower value
inactive: locus YAL013W, strain DEP1, stronger effect = lower value 0.992 | locus YAL026C, strain drs2, stronger effect = lower value 0.994 | locus YAL030W, strain snc1, stronger effect = lower value 1.02 | locus YAL040C, strain CLN3, stronger effect = lower value 0.972 | locus YBL061C, strain skt5, stronger effect = lower value 1.03 | locus YBR021W, strain FUR4, stronger effect = lower value 0.89 | locus YBR023C, strain chs3, stronger effect = lower value 0.984 | locus YBR171W, strain sec66, stronger effect = lower value 1.05 | locus YBR231C, strain swc5, stronger effect = lower value 0.978 | locus YBR279W, strain paf1, stronger effect = lower value 0.966 | locus YCL011C, strain gbp2, stronger effect = lower value 0.965 | locus YCL061C, strain MRC1, stronger effect = lower value 1.01 | locus YCL069W, strain vba3, stronger effect = lower value 1.01 | locus YCR088W, strain abp1, stronger effect = lower value 1.03 | locus YDL005C, strain med2, stronger effect = lower value 1.01 | locus YDL040C, strain nat1, stronger effect = lower value 1.03 | locus YDL185W, strain tfp1, stronger effect = lower value 1.01 | locus YDR001C, strain nth1, stronger effect = lower value 1.04 | locus YDR069C, strain doa4, stronger effect = lower value 0.989 | locus YDR137W, strain rgp1, stronger effect = lower value 1.04 | locus YDR159W, strain sac3, stronger effect = lower value 1.08 | locus YDR195W, strain ref2 1.06 | locus YDR297W, strain sur2, stronger effect = lower value 1 | locus YDR334W, strain swr1, stronger effect = lower value 1.02 | locus YDR335W, strain msn5, stronger effect = lower value 1.02 | locus YEL003W, strain gim4, stronger effect = lower value 1.01 | locus YEL037C, strain rad23, stronger effect = lower value 0.992 | locus YEL061C, strain CIN8 (second series), stronger effect = lower value 1.03 | locus YER002W, strain NOP16, stronger effect = lower value 1 | locus YER015W, strain faa2, stronger effect = lower value 1.01 | locus YER016W, strain bim1, stronger effect = lower value 1.02 | locus YER110C, stronger effect = lower value 0.908 | locus YER111C, strain swi4, stronger effect = lower value 1.02 | locus YER155C, strain BEM2 (second series), stronger effect = lower value 0.943 | locus YER155C, strain BEM2, stronger effect = lower value 0.997 | locus YFR010W, strain ubp6, stronger effect = lower value 0.988 | locus YGL167C, strain pmr1, stronger effect = lower value 1.03 | locus YGL173C, strain kem1, stronger effect = lower value 0.997 | locus YGL227W, strain vid30, stronger effect = lower value 1.03 | locus YGL240W, strain doc1, stronger effect = lower value 1 | locus YGL253W, strain hxk2, stronger effect = lower value 0.975 | locus YHR027C, strain rpn1, stronger effect = lower value 1.03 | locus YHR142W, strain chs7, stronger effect = lower value 0.947 | locus YIL073C, strain SPO22, stronger effect = lower value 0.69 | locus YJL092W, strain hpr5, stronger effect = lower value 1.02 | locus YJL095W, strain BCK1 (second series), stronger effect = lower value 1.03 | locus YJL115W, strain asf1, stronger effect = lower value 1.03 | locus YJL129C, strain trk1, stronger effect = lower value 1.02 | locus YJL134W, strain LCB3, stronger effect = lower value 1.01 | locus YJL154C, strain vps35, stronger effect = lower value 1.04 | locus YJL166W, strain qcr8, stronger effect = lower value 0.942 | locus YJL168C, strain set2, stronger effect = lower value 1.02 | locus YJL187C, strain SWE1, stronger effect = lower value 1.01
